Growth data for 40 compounds are collected here from PubChem BioAssay (NCI).

This is part of a sample that, as a whole, favours compounds with a hit. Of some 83,000 tested, about 20% had one in any assay.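 Growth was measured after 48 h exposure to one concentration of compound in 96-well plates. Values under 10 count as active.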 Unmarked numbers belong to inactive results. Activity calls are given as the source filed them.

The subject of this assay is TK-10 renal. As to the kind of experiment: NCI-60 one-dose screen, 48 h (100 = growth as untreated, 0 = no growth, -100 = all killed). Conditions: 10 µM unless noted.
For `COCCOc1ccc2ncc(C#Cc3cncc(C(=O)Nc4ccc(CN5CCN(C)CC5)c(C(F)(F)F)c4)c3)n2n1`, the growth is 14.3%.

Regarding `CCOC(=O)c1c(N)c(C#N)cn1Cc1ccc(Cl)cc1Cl`, the growth was 69.8%.

With `Cc1ccc(Nc2nc(SC(C)C)nc(-c3ccccc3)c2C#N)cc1`, the growth is 82.1%.

Take `O=C(CSc1nc2ccccc2c(=O)n1-c1ccc(Cl)c(Cl)c1)Nc1ccc(S(=O)(=O)Nc2ccc(Cl)nn2)cc1`: the growth is 118%.

Consider `N#Cc1cnc2ccc(-c3cnc4n[nH]nc4c3)cc2c1N1CCc2cc(F)c(Cl)cc21`, for which the growth was -11.4% (active).

In the case of `CNC(=O)Nc1ccc(Nc2cc(-c3ccc(-n4cccn4)cc3)[nH]n2)c(C)c1`, the growth was 138%.

Take `CN1CCN(Cc2ccc(NC(=O)c3cncc(C#Cc4cnc5ccc(N)nn45)c3)cc2C(F)(F)F)CC1`: the growth was 40.4%.

Regarding `Cc1cc(=O)oc2cc(OCCCOc3ccc(/C=C/C(=O)Nc4ccc(Br)cc4)cc3)ccc12`, the growth is 78.9%.

In the case of `C/C(CC1(O)C(=O)Nc2ccccc21)=N\O` (stereo not given), the growth is 104%.

Regarding `Cc1ccc2c(n1)C(=O)C(Cl)=C(Nc1ccccc1C(=O)OC(C)(C)C)C2=O`, the growth is -84.6% (active).

`COc1ccc(/C=N\NC(=O)c2cnn(CC(O)c3ccccc3)c2N)cc1OCc1ccc(Cl)cc1` (stereo not given): the growth was 101%.

`NC(N)=NS(=O)(=O)c1ccc(N=Nc2c(N)nn(-c3ccc([N+](=O)[O-])cc3[N+](=O)[O-])c2N)cc1`: the growth is 120%.

As to `COc1ccccc1Cn1cc(C#N)c(N)c1C(=O)c1ccc(Br)cc1`, the growth was 108%.

For `CC(=C(c1ccc(OCCN2CCCC2)cc1)c1ccc(OCCN2CCCC2)cc1)c1ccc(Cl)cc1`, the growth is 78.6%.

`CCN(CC)CCOc1ccc(C(=C(C)Cc2ccc(OC)cc2)c2ccc(OCCN(CC)CC)cc2)cc1`: the growth is 111%.

As for `Fc1ccc(-c2cn3c(-c4c[nH]c5ccc(Br)cc45)csc3n2)cc1`, the growth is 80.3%.

Consider `CC1=C(C)C(=O)C(Nc2cccc(C(=O)OC(C)(C)C)c2)=CC1=O`, for which the growth was 125%.

Regarding `CSc1ccc(/C(=N/N=C(N)N)c2ccc(Cl)cc2)cc1`, the growth was 51.3%.

`O=C(/C=C/Nc1ccc(S(=O)(=O)Nc2ncccn2)cc1)c1ccc(N=Cc2c(O)[nH]c3ccccc23)cc1`: the growth is 112%.

For `N#Cc1c(-c2cccs2)cc(-c2cnccn2)nc1SCC(=O)N/N=C/c1cccs1`, the growth was 65.1%.

Regarding `O=S(=O)(NCCCNc1nccc(-c2[nH]c(-c3ccccc3)nc2-c2ccc(F)c(O)c2)n1)c1ccccc1`, the growth was 154%.

Turning to `CC1(C)CC[C@]2(C(=O)NCCCCCCN(CCCN)CCCN)CC[C@]3(C)C(=CC[C@@H]4[C@@]5(C)CC[C@H](O)C(C)(C)[C@@H]5CC[C@]43C)[C@@H]2C1`, the growth is 106%.

On to `CCOC(=O)c1c(NCC(=O)Nc2cccc([N+](=O)[O-])c2)sc(C(C)=O)c1C`, for which the growth is -22.6% (active).

With `O=c1oc2ccc(-c3ccc(F)cc3F)cc2c(=O)n1-c1ccc(Br)cc1F`, the growth was 64.8%.

For the compound `Cc1ccc2c(n1)C(=O)C(Cl)=C(Nc1cccc(C(=O)OC(C)(C)C)c1)C2=O`, the growth is 120%.

For `C/C(=C(\c1ccc(O)cc1)c1ccc(OCCN2CCCCCC2)cc1)c1ccc(Cl)cc1`, the growth is -95.2% (active).

Take `CC1=C(C)C(=O)C(Nc2cccc(C(F)(F)F)c2)=C(Br)C1=O`: the growth was 157%.

`CC(C)C(/C=C/c1[nH]ncc1-c1cc(Cl)ccc1O)N1CCOCC1` (stereo not given): the growth is 119%.

On to `Fc1cccc(Cl)c1/C=N/Nc1nc(N/N=C/c2c(F)cccc2Cl)nc(N2CCCCC2)n1`, for which the growth is 27.2%.

As for `COc1ccc(C2C(C#N)=C(/N=C/c3ccc(Cl)cc3)Oc3c2sc2c(C)cccc32)cc1` (stereo not given), the growth was 76.9%.

With `O=C(CCCCCCNC(=O)C(O)(O)C(F)(F)F)Nc1ccc(Cl)cc1`, the growth is 3.6% (active).

As for `O=C1C(SCc2ccccc2)=C(Cl)CN1c1ccc(Cl)cc1`, the growth is 111%.

Regarding `Cc1ccc(-c2nc(SCC(=O)c3ccccc3)nc(Nc3ccc(S(N)(=O)=O)cc3)c2C#N)cc1`, the growth is 67.5%.

On to `O=C1C(N2CCN(c3ccccc3)CC2)=C(Cl)C(=O)c2ncccc21`, for which the growth was 123%.

For `C#Cc1nc(C(=O)NCCCCCCC(=O)NO)cs1`, the growth was -14.2% (active).

With `C[C@H](Nc1ncnc2ccc(-c3cnc(Cl)c(NS(C)(=O)=O)c3)cc12)c1ccccc1`, the growth is -82.3% (active).

For the compound `Cc1ccc(/C=N/Nc2nc(Nc3ccccc3)nc(Nc3ccc(S(N)(=O)=O)cc3)n2)cc1`, the growth was 94.5%.

As for `Cc1ccc(S(=O)(=O)NCCCNc2nc(Nc3ccc(N4CCN(C)CC4)cc3)nc3ccsc23)cc1`, the growth is 124%.

Regarding `CC(C)=CCC[C@](C)(O)[C@H]1CC[C@]2(C)[C@@H]1CC[C@@H]1[C@@]3(C)CC[C@H](N)C(C)(C)[C@@H]3CC[C@]12C`, the growth was 127%.

With `NNc1nnc2nc(Nc3ccccc3)nc(Nc3ccc(S(N)(=O)=O)cc3)n12`, the growth was 106%.
